# Unmarked numbers belong to inactive results. No rule for the calls is given here.
# Molecular target: Pantothenate synthetase (Mycobacterium tuberculosis (strain ATCC 25618 / H37Rv)) (UniProt P9WIL5)
# Test: Recombinant Mtb pantothenate synthetase (PanC) inhibitors, coupled enzyme, confirmatory (AID 375);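 also: 0% = full reaction with vehicle and 100% = no enzyme background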
# Details: coupled enzyme assay; at 10 µM, stronger effect = higher value
# Chain of Pantothenate synthetase (Mycobacterium tuberculosis (strain ATCC 25618 / H37Rv)) (P9WIL5 whole entry, looked up): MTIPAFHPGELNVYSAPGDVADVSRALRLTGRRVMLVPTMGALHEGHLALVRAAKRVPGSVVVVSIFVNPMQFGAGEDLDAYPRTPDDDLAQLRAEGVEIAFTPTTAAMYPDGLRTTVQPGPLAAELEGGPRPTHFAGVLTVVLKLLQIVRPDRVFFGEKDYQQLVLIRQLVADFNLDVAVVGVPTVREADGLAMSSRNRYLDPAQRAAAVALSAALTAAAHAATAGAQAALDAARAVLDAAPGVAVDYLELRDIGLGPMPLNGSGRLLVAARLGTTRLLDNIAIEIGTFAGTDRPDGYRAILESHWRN
row,SMILES,inhibition [%]
1,COC(=O)Cn1c(=O)c2c(nc(Br)n2CC(=O)OC)n(C)c1=O,0
2,Cc1cc(-c2ccc(F)cc2)nc2cc(C(N)=O)nn12,0
3,Cc1sc2nc3n(c(=O)c2c1C)NC(=O)CC3,0
4,CCn1c(SCC(=O)C(C)(C)C)nnc1-c1cnccn1,0
5,CCSc1nnc(NC(=O)c2csc(C)c2)s1,1
6,COc1ccccc1Oc1coc2c(CN3CCN(C)CC3)c(O)ccc2c1=O,0
7,CC(C)(C)NC(=O)Cn1c(=O)oc2ccc(Cl)cc21,0
8,O=C(NCc1cccnc1)c1ccc(=O)oc1,3
9,O=C(Cn1cnc2c(oc3ccccc32)c1=O)N1CCN(c2ccccc2)CC1,1
10,COc1ccc(-c2noc(CCC(=O)Nc3nc4ccccc4s3)n2)cc1,0
11,Cc1cc(C(F)(F)F)nc(SCC(=O)NC2=NC(=O)C(C)S2)n1 (stereo not given),2
12,CCN=C1SC(CC(=O)Nc2ccccc2OCC)C(=O)N1CC (stereo not given),0
13,Cc1cc(C(=O)NCc2cccnc2)n(-c2ccccc2)n1,0
14,CCCCC(NC(C)=O)c1nc2ccccc2n1CCC (stereo not given),0
15,CC(=O)OC[C@H]1O[C@@H](n2ncc(=O)[nH]c2=O)[C@H](OC(C)=O)[C@@H]1OC(C)=O,0
16,CCOc1ccc(S(=O)(=O)Nc2ccccc2C(=O)Nc2ccccc2N2CCOCC2)cc1,1
17,COC(=O)c1ccccc1NC(=O)C1CC(=O)N(c2ccccc2)C1 (stereo not given),4
18,Cc1ccc2c(c1)nnn2C1CCN(C(=O)NC23CC4CC(CC(C4)C2)C3)CC1,0
19,CCOC(=O)N1CCC(NC(=O)CCc2c(C)nc3c(c(C)nn3C(C)(C)C)c2C)CC1,7
20,O=C(CN1CCCN(S(=O)(=O)c2ccc(Br)cc2)CC1)Nc1ccc2c(c1)OCO2,4

row,SMILES,inhibition [%]
1,CCn1cc(C(C)NC(=O)COc2ccc(Cl)cc2C)c(C)n1 (stereo not given),0
2,CCCCOc1ccc(C(=O)N2CCC(C)CC2)cc1,0
3,COC(=O)[C@H](C)NC(=O)NCc1ccc(F)cc1,1
4,COc1ccccc1C(=O)Nc1ccccc1C(=O)N1CCCC1,1
5,CN(C)S(=O)(=O)c1ccc(S(=O)(=O)N(Cc2ccco2)Cc2ccccc2Cl)cc1,3
6,COCCN(CCOC)c1ncnc2c1cnn2-c1ccccc1,0
7,CN(CC(=O)N1CCCc2c1c(=O)oc1ccc(O)cc21)Cc1ccccc1,0
8,Cc1cccc(C(=O)N(C)c2nnc(-c3ccncc3)s2)c1,0
9,CCOC(=O)Cn1c(=O)c(-c2ccccc2N)nc2ccccc21,3
10,COc1cc(NS(=O)(=O)c2ccc(N)cc2)nc(OC)n1,0
11,CC1(C)CC(=O)C(C=NCCc2ccc(S(N)(=O)=O)cc2)=C(O)C1,0
12,CCCNC(=O)N1CCN(S(=O)(=O)c2ccc(C)c(C)c2)CC1,4
13,COc1ccc2c(c1OC)C(=O)OC2CC(=O)c1ccc(O)cc1 (stereo not given),0
14,CCOC(=O)COc1ccc(C2NC(C(=O)O)CS2)cc1 (stereo not given),0
15,CCOC(=O)N1CCN(C(=O)CSc2nnc(Cc3ccccc3)o2)CC1,0
16,c1ccc2c(c1)c1c3n2CCNC3CCC1 (stereo not given),0
17,Nc1nc2n(n1)C(c1cccc(Br)c1)CC(c1ccc(F)cc1)N2 (stereo not given),0
18,CC(=O)Nc1ccc(NS(=O)(=O)C(F)(F)F)cc1,0
19,CCn1c(COc2cccc3ccccc23)nnc1SCC(N)=O,9
20,CC(=O)c1ccc(OCC(O)CN2CC(C)OC(C)C2)cc1 (stereo not given),0

# From PubChem BioAssay
